Several values for one entry are separate records, joined by “and”; a condition that tells them apart may be missing. Equal values may be shown once. The panel holds about 83,000 compounds, 20% with a hit somewhere; the sample as a whole holds those more often.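 Interpretation: 100, growth as untreated; towards 0, rising growth inhibition; 0, no net growth; 0 to -100, cell death. Compounds scoring below 10 were considered active.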 Activity calls are given as the source filed them.

This assay deals with NCI-H460 lung. In words: NCI-60 one-dose screen, 48 h (100 = growth as untreated, 0 = no growth, -100 = all killed). The conditions noted are these: 10 µM unless noted. The protocol: Growth inhibition of the NCI-H460 human Non-Small Cell Lung tumor cell line is measured as a screen for anti-cancer activity. Cells are grown in 96 well plates and exposed to the test compound for 48 hours. Compounds are tested at a single concentration, which is 10^-5 M for most compounds. The reported endpoint is percent growth (GI% or GIPRCNT), where numbers from 0 - 100% represent growth inhibition, and numbers from -100% - 0 represent cell death. For example, a value of 40 represents 60% growth inhibition. A value of 0 means no net growth occurred over the course of the experiment. A value of -40 indicates 40% of cells at the beginning of the experiment died by the end of the experiment. A value of -100 means all cells are dead at the end of the experiment.
NCI-60 Human Tumor Cell Lines Screen was performed using the standard one-dose NCI protocol, which is described in more detail at https://dtp.cancer.gov/discovery_development/nci-60/default.htm.
Compounds with GIPRCNT values below 10 were considered active. Activity score was based on GIPRCNT using the following formula: […]
Score is 0 for GIPRCNT values of 100 or above, 50 for GIPRCNT values of 0, and 100 for GIPRCNT values of -100.
As to `Fc1ccc([I+]c2ccc(F)cc2)cc1`, the growth was 86.1% (inactive).

As to `NC(Cc1c[nH]c2ccccc12)C(=O)O` (stereo not given), the growth is 105% (inactive) and 101% (inactive).

For the molecule `CC1CCC2(OC1)OC1CC3C4CC=C5CC(O)CCC5(C)C4CCC3(C)C1C2C` (stereo not given), the growth was 103% (inactive).

For the molecule `CN(C)c1ccc(/C=C\C(=O)c2ccccc2)cc1`, the growth is 102% (inactive) and 99.8% (inactive) and 104% (inactive).

Consider `CCOC(=O)c1c(C)cc(=O)oc1C`, for which the growth was 110% (inactive).

Consider `O=[N+]([O-])c1cccc(SSc2cccc([N+](=O)[O-])c2)c1`, for which the growth is 109% (inactive).

`O=C(O)/C=C\C(=O)Nc1cccc2ccccc12`: the growth was 101% (inactive) and 111% (inactive).

For `Cc1ccc(=O)[nH]n1`, the growth is 105% (inactive) and 107% (inactive).

Turning to `Cl`, the growth was 107% (inactive).

As for `NC1CCC(C(=O)O)CC1` (stereo not given), the growth is 98.9% (inactive) and 104% (inactive).

Consider `Cc1ccc(S(=O)(=O)c2ccccc2)cc1`, for which the growth was 20.7% (inactive).

On to `O=CN1CCCCC1`, for which the growth was 112% (inactive).

Take `CC(=O)NCC(=O)c1ccc([N+](=O)[O-])cc1`: the growth is 104% (inactive).

For the molecule `O=C(Cc1ccccc1)c1ccc(O)c(Cl)c1`, the growth is 32.3% (inactive).

`COc1ccc(C(=O)CC(c2ccccc2)C(C#N)c2ccccc2)cc1` (stereo not given): the growth is 92.8% (inactive).

As to `N#CC(C#N)N=Nc1ccc(Cl)cc1`, the growth is 91% (inactive).

Take `CC(=O)OC(C)C(=O)NCC(C)O` (stereo not given): the growth was 98.2% (inactive).

Turning to `O=C(O)CCCl`, the growth is 106% (inactive).

`CC[C@H](CC[C@@H](C)[C@H]1CC[C@H]2[C@@H]3CC=C4C[C@@H](O)CC[C@]4(C)[C@H]3CC[C@]12C)C(C)C`: the growth is 105% (inactive) and 107% (inactive).

As to `CC(=O)Nc1ccc(S(N)(=O)=O)cc1`, the growth was 102% (inactive) and 105% (inactive).

As for `CCCCCCCCCCCCCCCCC(C(=O)O)C(O)(CC(=O)O)C(=O)O` (stereo not given), the growth was 105% (inactive) and 4.08% (active).

On to `O=C(CO)C(O)C(O)C(O)C(O)CO` (stereo not given), for which the growth is 109% (inactive) and 108% (inactive).

In the case of `Nc1ccc2c(O)cc(S(=O)(=O)O)cc2c1`, the growth is 98.4% (inactive) and 102% (inactive).

Take `c1ccc(-c2nc3ccccc3s2)cc1`: the growth was 97.5% (inactive).

Take `CCN(CCNS(C)(=O)=O)c1ccc(N)c(C)c1`: the growth was 107% (inactive) and 99.7% (inactive).

On to `Brc1ccc(SSc2ccc(Br)cc2)cc1`, for which the growth is 68.1% (inactive).

For `OCCN1CCCCCCC1`, the growth is 106% (inactive).

In the case of `N#CC(C#N)N=Nc1cc(Cl)ccc1Cl`, the growth is 102% (inactive).

For `O=C1CSC2=NCCN12`, the growth was 96.3% (inactive) and 99.3% (inactive).

In the case of `OC1COC(OCc2ccccc2)C(O)C1O` (stereo not given), the growth was 106% (inactive).

With `CCCCNc1ccc(Nc2ccccc2)cc1`, the growth is 76.7% (inactive).

With `Nc1cc(N)c(N)cc1N`, the growth was 96.8% (inactive).

Turning to `CCCCCCCCCCCCCCCc1ccc(N)c(OC2OC(CO)C(O)C(O)C2O)c1` (stereo not given), the growth was 102% (inactive).

Turning to `Nc1nc(N)c2[nH]cnc2n1`, the growth is 96.2% (inactive).

As for `Cc1cc(-c2ccc(N=Nc3ccc4c(S(=O)(=O)O)cc(S(=O)(=O)O)c(N)c4c3O)c(C)c2)ccc1N=Nc1ccc2c(S(=O)(=O)O)cc(S(=O)(=O)O)c(N)c2c1O`, the growth was 111% (inactive).

With `CN1CNC(=O)NC1`, the growth is 103% (inactive) and 108% (inactive).

Consider `O=C1OC(C(O)C(O)CO)C(O)=C1O` (stereo not given), for which the growth was 96.8% (inactive) and 112% (inactive).

For `O=C1OC(c2ccccc2)=N/C1=C\c1ccccc1`, the growth is 103% (inactive).

As for `O=c1n(CC2CO2)c(=O)n(CC2CO2)c(=O)n1CC1CO1` (stereo not given), the growth is 19.2% (inactive).

Regarding `CC1CCC(C(C)C)C(NNC(N)=O)C1` (stereo not given), the growth was 104% (inactive).

Source of the values: PubChem BioAssay (NCI).
